Assay outcomes from PubChem BioAssay.
Wnt bcat act: Wnt/beta-catenin pathway activators, primary screen, cell-based, plate reader, single point; Wnt/beta-catenin reporter cell assay, activator; activation, % at 9.35 µM; 300,000 compounds, 1.2% hits; AID 743398, 2014; in the data active = activation above about 30%, passing the limit was not always enough; inconclusive = no clear call, values can overlap the other calls
esBAF inh: Bmi1 luciferase reporter increase in mESCs, primary screen, esBAF inhibitor project, mouse ES cells, Bmi1 luciferase knock-in, single point; AID 602393, 2012; 350,000 compounds, 2% hits; 24 h; 100% = twice the neutral-well signal; reporter increase, % at 12.5 µM; in the data active = activation above about 40%; inconclusive = no clear call, values can overlap the other calls;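 also: a rise in the Bmi1 reporter signal indicates esBAF inhibition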
Statin myotox sup: suppressors of statin myotoxicity in C2C12 myotubes, primary screen, cell-based, single point, plate reader; rescue of ATP level, % at 7.49 µM; AID 602340, 2012; 330,000 compounds, 0.78% hits; C2C12 myotubes + simvastatin, ATP luminescence, 48 h; scaled: DMSO 0, geranylgeraniol control 100;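 active = mean ATP rescue above about 67%, or every replicate alone reaching that limit, limit read from the data, passing the limit was not always enough; inconclusive = no clear call, values can overlap the other calls; inactive = mean under the limit and some replicate under it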;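 also: myotubes were challenged with 10 µM simvastatin during compound exposure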
MITF act: activators of MITF-driven TRPM1 promoter reporter, primary screen, cell-based, SK-MEL-5, luciferase, single point | SK-MEL-5 TRPM1-promoter luciferase, 24 h; % of positive control, neutral wells = 0 | activation, % at 12.5 µM | 300,000 compounds, 0.75% hits | AID 588334, 2011;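 active = mean activation of at least 80% with every replicate also reaching 80%; inconclusive = mean reaches 80% but some replicate falls short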
Rtt109 Vps75: inhibitors of C. albicans Rtt109/Vps75 HAT, primary screen, biochemical, ThioGlo CoA-SH fluorescence, plate reader; Histone acetyltransferase RTT109 (Candida albicans (strain SC5314 / ATCC MYA-2876)), …; inhibition, % at 34.9 µM; purified Rtt109/Vps75, 4 h; 330,000 compounds, 0.16% hits;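 active = inhibition of at least 50% in every replicate; inconclusive = best replicate reaches 50% inhibition but some replicates fall short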
Target sequence (Q5AAJ8 whole entry, looked up): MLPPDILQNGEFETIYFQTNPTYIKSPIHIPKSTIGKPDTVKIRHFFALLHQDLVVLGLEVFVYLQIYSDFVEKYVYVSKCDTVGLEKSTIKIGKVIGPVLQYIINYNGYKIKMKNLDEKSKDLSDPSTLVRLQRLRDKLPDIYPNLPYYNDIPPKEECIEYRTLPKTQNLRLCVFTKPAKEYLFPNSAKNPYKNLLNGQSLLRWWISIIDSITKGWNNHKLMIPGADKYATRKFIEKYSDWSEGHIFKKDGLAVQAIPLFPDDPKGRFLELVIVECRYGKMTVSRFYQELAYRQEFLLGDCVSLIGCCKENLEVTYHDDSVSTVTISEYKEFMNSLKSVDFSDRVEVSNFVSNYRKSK
Large screens that a line does not name were inactive. Only some compounds are listed: those with a hit (about 3.1% of all), similar ones and a draw of the others.

C[C@@H]1CN([C@@H](C)CO)C(=O)c2cc(C#Cc3ccccc3F)cnc2O[C@@H]1CN(C)S(=O)(=O)c1ccccc1F	none (no result: Wnt bcat act, MITF act, Rtt109 Vps75)
Cc1ccc(S(=O)(=O)Nc2ccc3c(c2)C(=O)N([C@@H](C)CO)C[C@@H](C)[C@H](CN(C)S(=O)(=O)c2ccc(F)cc2)OCCCC[C@H](C)O3)cc1	none (no result: Wnt bcat act, Statin myotox sup, MITF act, Rtt109 Vps75)
O=C(CSc1nnc(-c2ccc(Cl)cc2)o1)N1CCOCC1	esBAF inh inconclusive, MITF act 97
O=C(NC1c2ccccc2-c2ccccc21)c1ccco1	Statin myotox sup 120
Cc1nn2c(=O)cc(COC(=O)c3c(F)cccc3Cl)nc2s1	Wnt bcat act 50.3
CNC(=O)C[C@H]1CC[C@@H]2[C@@H](COc3ccc(NC(=O)c4ccc5c(c4)OCO5)cc3C(=O)N2C)O1	none (no result: Wnt bcat act, MITF act, Rtt109 Vps75)
C[C@H]1CCCCO[C@H](CN(C)C(=O)Nc2ccc(F)cc2)[C@@H](C)CN([C@@H](C)CO)C(=O)c2cc(NC(=O)Nc3ccc(F)cc3)ccc2O1	none (no result: Wnt bcat act, Statin myotox sup, MITF act, Rtt109 Vps75)
Cc1noc(C)c1NC(=O)Nc1ccc2c(c1)C(=O)N([C@H](C)CO)C[C@H](C)[C@@H](CN(C)C)OCCCC[C@@H](C)O2	none (no result: Wnt bcat act, MITF act, Rtt109 Vps75)
O=C(NCCc1c[nH]c2ccccc12)C(=O)Nc1ccccc1	esBAF inh 58
C=CCNc1nc(C(=O)OC(C)C(=O)c2ccc(C)cc2)cs1 (stereo not given)	esBAF inh 57
Cc1ccc(S(=O)(=O)N[C@H]2CC[C@H](CCNC(=O)c3ccccc3F)O[C@H]2CO)cc1	none (no result: Wnt bcat act, MITF act, Rtt109 Vps75)
CCn1cnc2sc(-c3ccccc3)cc2c1=O	esBAF inh 49
COc1cc(C2Nc3cc(Cl)c(S(N)(=O)=O)cc3S(=O)(=O)N2)cc(OC)c1OC (stereo not given)	none (no result: Wnt bcat act)
CC(C)CC#Cc1ccc2c(c1)O[C@@H](CN(C)C(=O)CN(C)C)[C@@H](C)CN([C@@H](C)CO)S2(=O)=O	none (no result: Wnt bcat act, MITF act, Rtt109 Vps75)
CNC[C@H]1Oc2cc(C#CC3(O)CCCC3)ccc2S(=O)(=O)N([C@H](C)CO)C[C@H]1C	none (no result: Wnt bcat act, MITF act, Rtt109 Vps75)
Cc1ccccc1S(=O)(=O)N1C[C@H](O)COC[C@H]2O[C@@H](CC(=O)N3CCN(C)CC3)CC[C@@H]21	none (no result: Wnt bcat act, MITF act, Rtt109 Vps75)
COCC(=O)Nc1ccc2c(c1)C(=O)N(C)C[C@@H](OC)[C@@H](C)CN(Cc1ccccc1)[C@@H](C)CO2	none (no result: Wnt bcat act, MITF act, Rtt109 Vps75)
Cc1ccccc1S(=O)(=O)N1C[C@H]2[C@@H](c3ccccc31)[C@@H](CO)N2C(=O)CC1CC1	none (no result: Wnt bcat act, MITF act, Rtt109 Vps75)
C=CCOc1ccc(/C(O)=C2/C(=O)C(=O)N(CCCn3ccnc3)C2c2cccs2)cc1 (stereo not given)	esBAF inh 44 (no result: Statin myotox sup)
CC(C)CN(CC(C)C)C(=O)c1cc2c(=O)n3ccccc3nc2s1	none
CCSc1ccc(NC(=O)c2cccnc2)cc1	Wnt bcat act 36.7 (no result: Statin myotox sup, MITF act)
Cc1c(NC(=O)C(C)OC(=O)COc2cccc3c2OC(C)(C)C3)c(=O)n(-c2ccccc2)n1C (stereo not given)	Statin myotox sup 114
Cc1cccc(N2C(=O)C(Cl)=C(N3CCOCC3)C2=O)c1	Rtt109 Vps75 113 (no result: MITF act)
N#CC1=C(S)N(c2ccccc2)C(c2cccs2)NC1=O (stereo not given)	Rtt109 Vps75 109.3
O=C(CCNc1ccccc1)c1ccc2c(c1)OCO2	Wnt bcat act 47.5, esBAF inh 91.6 (no result: MITF act)
Cc1ccsc1C(=O)OCC(=O)NC1CCCC1	esBAF inh inconclusive
CO[C@@H]1CN(C)C(=O)c2ccc(NC(=O)Nc3ccccc3)cc2OC[C@@H](C)N(CC2CC2)C[C@@H]1C	none (no result: Wnt bcat act, MITF act, Rtt109 Vps75)
C[C@@H]1CN([C@H](C)CO)C(=O)CCCn2cc(nn2)CO[C@@H]1CN(C)C(=O)Nc1ccc(C(F)(F)F)cc1	none (no result: Wnt bcat act, MITF act, Rtt109 Vps75)
Nc1c(Br)cc2oc(-c3ccccc3)nc2c1Br	esBAF inh 58 (no result: Wnt bcat act)
O=C(Nc1cc(Cl)cc(Cl)c1)c1cnn2cccnc12	none (no result: esBAF inh, Statin myotox sup)
CNC[C@H]1Oc2ccc(NS(=O)(=O)c3ccc(C)cc3)cc2C(=O)N([C@H](C)CO)C[C@@H]1C	none (no result: Wnt bcat act, MITF act, Rtt109 Vps75)
CO[C@H]1CN(C)C(=O)c2cc(NC(=O)Nc3ccccc3)ccc2OC[C@H](C)N(C(=O)CC2CC2)C[C@@H]1C	esBAF inh 47.8 (no result: Wnt bcat act, MITF act, Rtt109 Vps75)
CC(OC(=O)Nc1cccc(Cl)c1)C(=O)OC1CCCCC1 (stereo not given)	esBAF inh 54
Cc1cccc(Nc2ncnc3ccccc23)c1	Wnt bcat act 46.8 (no result: esBAF inh, Statin myotox sup)
CC(=O)Nc1ccc2nc(-c3ccco3)[nH]c2c1	none (no result: esBAF inh, Statin myotox sup)
Cc1ccc(S(=O)(=O)N(CC(=O)N/N=C\c2cccs2)c2cccc3cccnc23)cc1	none (no result: esBAF inh, Statin myotox sup)
